Results filed as inconclusive are left out. Activity calls are given as the source filed them. Calls come from the whole dose curve; as a rule, active = well fitted inhibition curve with a large enough effect; inconclusive = small, poorly fitted or top-dose-only effect; inactive = no such curve, though single readings can be large or run the other way.
Experiment: Primary qHTS for small molecule stabilizers of the endoplasmic reticulum resident proteome: Secreted ER Calcium Modulated Protein (SERCaMP) assay (AID 1508630)
Conditions: SH-SY5Y GLuc-SERCaMP (Gaussia luciferase released on ER calcium loss) secretion, thapsigargin, luminescence; series mostly up to 38.4 µM; activity change, negative = inhibition: at the top concentration
Method in brief: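 The SH-SY5Y reporter protocol was run at 3 concentrations up to 38.3 uM (primary) or 11 concentrations (follow-up): 16 h compound, 100 nM thapsigargin for 4 h, then extracellular luciferase luminescence.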
With `COc1cc2c(cc1OC)C(C(=O)c1ccc(OC)c(OC)c1O)=NCC2` the “activity change, negative = inhibition” value was 9.09% (inactive). For `CN1CCN(c2ccc(Nc3c4ccccc4nc4ccccc34)cc2)CC1`, the “activity change, negative = inhibition” value was 293% (inactive). In the case of `CC(C)(O)[C@@H]1CCC[N+]2(C)CCCC[C@H]12` (stereo not given in full), the “activity change, negative = inhibition” value is reported as -10% (inactive). In the case of `C[C@H]1OC(=O)CC[C@@H]2[C@]1(C)CCC1[C@@]2(C)CC[C@@]2(C)C3CC(C)(C)CC[C@]3(CO)CC[C@]12C` (stereo not given in full), the “activity change, negative = inhibition” value is reported as -10.2% (inactive). In the case of `CC1OCC23CC[C@@]4(C)CCC(C)(C)C[C@H]4[C@]2(C)CCC12C3CC[C@@]1(C)C2C(=O)CC(=O)[C@@H]1C` (stereo not given in full), the “activity change, negative = inhibition” value is reported as -15.3% (inactive). With `C/C(N[C@@H]1CSCC1O)=C1/C(=O)CC2[C@@H]1C2(C)C` (stereo not given in full) the “activity change, negative = inhibition” value was -8.06% (inactive). In the case of `O=C(O)C1CCC[C@@H]2[C@@H]3CC(CN12)[C@@H]1CCCCN1C3` (stereo not given in full), the “activity change, negative = inhibition” value is reported as 39.3% (inactive). In the case of `COc1cc2c(cc1OC)OC(C)(C)C=C2`, the “activity change, negative = inhibition” value is reported as 7.84% (inactive). In the case of `COc1ccc([C@@H](C)C(=O)c2ccc(O)cc2O)cc1`, the “activity change, negative = inhibition” value is reported as 15.6% (inactive). With `Oc1cc2c(cc1O)[C@@H]1c3ccc(O)c(O)c3OC[C@]1(O)C2` the “activity change, negative = inhibition” value was -0.74% (inactive). With `COc1cc2c(cc1OC)C(/C=C/c1ccc(OC)c(OC)c1OC)=NCC2` the “activity change, negative = inhibition” value was 156% (inactive). For `CC(=O)OC[C@@]12C(=O)[C@@H](O)[C@@H](C)[C@]3(C[C@@H](c4ccoc4)O[C@@H]3OC(C)=O)[C@H]1CCC[C@]21CO1`, the “activity change, negative = inhibition” value was -3.64% (inactive). In the case of `COC(=O)[C@H]1Cc2c([nH]c3ccccc23)CN1C(=O)COc1ccc2c(C)cc(=O)oc2c1`, the “activity change, negative = inhibition” value is reported as 26.7% (inactive). In the case of `C=CC(C)(O)CC1[C@@]2(C)CCCC(C)(C)C2CC[C@]1(C)O` (stereo not given in full), the “activity change, negative = inhibition” value is reported as 57.4% (inactive). With `COc1ccc(C(=O)OC2CC3CC[C@H](C2)N3C(C)=O)cc1OC` (stereo not given in full) the “activity change, negative = inhibition” value was 5.69% (inactive). In the case of `Cc1nc2[nH]c(=O)[nH]c(=O)c2[nH]1`, the “activity change, negative = inhibition” value is reported as -28.5% (inactive). For `COc1ccc([C@@H]2[C@@H](O)[C@H](O)[C@@H](C)N2C)cc1OC`, the “activity change, negative = inhibition” value was -12.6% (inactive). With `C/C=C(\C)C(=O)O[C@H]1C[C@@]2(C)CCC(C(C)C)C2(O)CC[C@@]1(C)O` (stereo not given in full) the “activity change, negative = inhibition” value was 34.9% (inactive). With `CC(=O)C1(C)CC2(CC(C)(C)OC2=O)C(=O)O1` (stereo not given) the “activity change, negative = inhibition” value was -23% (inactive). In the case of `CC1=NN(c2ccc([N+](=O)[O-])cc2)C(=O)C1[N+](=O)[O-]` (stereo not given), the “activity change, negative = inhibition” value is reported as -8.31% (inactive). In the case of `COc1ccc(C2c3cc(OC)c(OC)cc3Cc3c4cc(OC)c(OC)cc4cc[n+]32)cc1OC` (stereo not given), the “activity change, negative = inhibition” value is reported as -7.84% (inactive). With `COc1ccc(C(=O)N(O)c2ccccc2)cc1` the “activity change, negative = inhibition” value was -1.43% (inactive). For `COc1ccc(/C=C/C(=O)/C=C/c2ccc(OC)cc2OC)c(OC)c1`, the “activity change, negative = inhibition” value was 73.2% (inactive). For `COc1c(C=O)c(=O)[nH]c2c(OC)cccc12`, the “activity change, negative = inhibition” value was -1.92% (inactive). With `CCCCCCCCCCCCCCCC(=O)C1=C(O)C(CO)OC1=O` (stereo not given) the “activity change, negative = inhibition” value was -2.77% (inactive). With `COc1c(O)cc2c(=O)oc3c(OC)c(O)cc4c(=O)oc1c2c34` the “activity change, negative = inhibition” value was -15.1% (inactive). In the case of `COc1cc2c(cc1OC)C(c1c[nH]c3ccccc13)NCC2` (stereo not given), the “activity change, negative = inhibition” value is reported as -29.2% (inactive). With `Cc1cc2c3c(cccc3n1)C(=O)c1ccccc1-2` the “activity change, negative = inhibition” value was 13.7% (inactive). For `COC(C)C(C(=O)OCC1=CCN2CC[C@H](O)[C@@H]12)C(C)C` (stereo not given in full), the “activity change, negative = inhibition” value was -14% (inactive). In the case of `COc1cc2c(cc1OC)C1CCC3=C([C@H](C)OC3=O)N1CC2` (stereo not given in full), the “activity change, negative = inhibition” value is reported as -6.63% (inactive). In the case of `CC(C)=CCn1cnc2c1c(=O)n(C)c(=O)n2C`, the “activity change, negative = inhibition” value is reported as -24.8% (inactive). In the case of `COc1ccc([C@H]2O[C@@H](c3ccc(OC)c(OC)c3)[C@H](C)[C@@H]2C)cc1OC`, the “activity change, negative = inhibition” value is reported as -15% (inactive). With `C=C1CCC2[C@](C)(CO)[C@H](O)CC[C@@]2(C)[C@@H]1C/C=C1/C(=O)OC[C@H]1O` (stereo not given in full) the “activity change, negative = inhibition” value was 2.56% (inactive). With `COc1c(C2=CC(=O)N(C)C2=O)c2c(n1C)C(=O)c1ccccc1C2=O` the “activity change, negative = inhibition” value was -30% (inactive). For `COc1c2c(cc3c1C(c1c(O)c4ccccc4oc1=O)N(C)CC3)OCO2` (stereo not given), the “activity change, negative = inhibition” value was -10.8% (inactive). In the case of `CC1(C)Oc2ccc3ccc(=O)oc3c2CC1=O`, the “activity change, negative = inhibition” value is reported as 12.5% (inactive). With `CCCCN(CC)CCOc1cccc2ccccc12` the “activity change, negative = inhibition” value was 242% (inactive). In the case of `Cc1cn2c(=O)c3ccccc3nc2n2c(=O)c3ccccc3nc12`, the “activity change, negative = inhibition” value is reported as 4.99% (inactive). In the case of `CC1NC(C(=O)O)Cc2c1[nH]c1ccccc21` (stereo not given), the “activity change, negative = inhibition” value is reported as 6.01% (inactive). In the case of `CN1C(=O)N(C)C2=NNC=NC2(O)C1=O` (stereo not given), the “activity change, negative = inhibition” value is reported as 1.04% (inactive).

Source: PubChem BioAssay (NCATS)
% is set by controls: 0 for no effect and ±100 for the full control effect.
